Values joined by “and” are separate entries in the source; they are usually repeats but may differ in a detail not shown here. Equal entries are not always repeated. The campaign covered roughly 5,500 compounds. About 2,000 (36%) were called active. Another 18% or so got no clear call; they are omitted. No stated cut-off is given here; in the data, active means normalized growth mostly below about 0.91 (no sharp cut-off); inconclusive means no clear call, values can overlap the other calls; inactive means mostly above about 0.92. Some of the results follow.
Assay: chemical genetic growth profiling, strain panel (AID 1159580);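 further: tested at 20 µM; growth read once vehicle control cultures reached saturation at 30 °C; 1 = growth at the plate median or of vehicle wells; lower values mean less growth of the strain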
Conditions: S. cerevisiae deletion strains, growth OD

Measured: normalized growth

CNC1(C)C2CCC(C2)C1(C)C (stereo unspecified)
inactive: locus YAL013W, strain DEP1, active compounds read low 0.982 | locus YAL021C, strain ccr4, active compounds read low 0.97 | locus YAL026C, strain drs2, active compounds read low 1 | locus YAL030W, strain snc1, active compounds read low 1 | locus YAL040C, strain CLN3, active compounds read low 1 | locus YBL061C, strain skt5, active compounds read low 0.998 | locus YBR009C, strain hhf1, active compounds read low 0.993 | locus YBR021W, strain FUR4, active compounds read low 1.03 | locus YBR023C, strain chs3, active compounds read low 0.981 | locus YBR171W, strain sec66, active compounds read low 0.986 | locus YBR229C, strain ROT2, active compounds read low 0.961 | locus YBR231C, strain swc5, active compounds read low 0.982 | locus YBR279W, strain paf1, active compounds read low 0.986 | locus YCL011C, strain gbp2, active compounds read low 0.996 | locus YCL016C, strain dcc1, active compounds read low 0.977 | locus YCL029C, strain bik1, active compounds read low 0.991 | locus YCL061C, strain MRC1 (second series), active compounds read low 0.999 | locus YCL061C, strain MRC1, active compounds read low 0.989 | locus YCL069W, strain vba3, active compounds read low 0.997 | locus YCR088W, strain abp1, active compounds read low 0.994 | locus YDL005C, strain med2, active compounds read low 0.992 | locus YDL035C, strain GPR1, active compounds read low 0.993 | locus YDL040C, strain nat1, active compounds read low 0.997 | locus YDL074C, strain BRE1, active compounds read low 0.957 | locus YDL101C, strain DUN1, active compounds read low 0.969 | locus YDL134C, strain PPH21, active compounds read low 0.989 | locus YDL185W, strain tfp1, active compounds read low 0.968 | locus YDL192W, strain arf1, active compounds read low 0.996 | locus YDR001C, strain nth1, active compounds read low 0.996 | locus YDR069C, strain doa4, active compounds read low 1.02 | locus YDR101C, strain arx1, active compounds read low 1.01 | locus YDR137W, strain rgp1, active compounds read low 0.987 | locus YDR150W, strain NUM1, active compounds read low 0.977 | locus YDR159W, strain sac3, active compounds read low 0.994 | locus YDR162C, strain NBP2, active compounds read low 0.913 | locus YDR195W, strain ref2 1 | locus YDR297W, strain sur2, active compounds read low 0.993 | locus YDR318W, strain mcm21, active compounds read low 1.03 | locus YDR334W, strain swr1, active compounds read low 1 | locus YDR335W, strain msn5, active compounds read low 0.999 | locus YDR363W, strain ESC2, active compounds read low 0.993 | locus YDR388W, active compounds read low 1.01 | locus YDR392W, strain spt3, active compounds read low 0.93 | locus YDR502C, strain sam2, active compounds read low 0.984 | locus YEL003W, strain gim4, active compounds read low 1 | locus YEL037C, strain rad23, active compounds read low 0.995 | locus YEL061C, strain CIN8 (second series), active compounds read low 1 | locus YEL061C, strain CIN8, active compounds read low 0.982 | locus YER002W, strain NOP16, active compounds read low 1 | locus YER015W, strain faa2, active compounds read low 1 | locus YER016W, strain bim1, active compounds read low 0.997 | locus YER110C, active compounds read low 0.993 | locus YER111C, strain swi4, active compounds read low 1 | locus YER155C, strain BEM2 (second series), active compounds read low 0.995 | locus YER155C, strain BEM2, active compounds read low 0.987 | locus YER167W, strain BCK2, active compounds read low 1 | locus YFR010W, strain ubp6, active compounds read low 0.993 | locus YGL078C, strain dbp3, active compounds read low 0.992 | locus YGL086W, strain mad1, active compounds read low 1.01 | locus YGL167C, strain pmr1, active compounds read low 0.993 | locus YGL173C, strain kem1, active compounds read low 0.995 | locus YGL227W, strain vid30, active compounds read low 0.987 | locus YGL240W, strain doc1, active compounds read low 0.985 | locus YGL248W, strain PDE1, active compounds read low 0.982 | locus YGL253W, strain hxk2, active compounds read low 1 | locus YGR078C, strain PAC10, active compounds read low 0.978 | locus YGR135W, strain pre9, active compounds read low 0.96 | locus YGR229C, strain SMI1, active compounds read low 0.987 | locus YGR252W, strain gcn5, active compounds read low 1.08 | locus YHR013C, strain ard1, active compounds read low 0.982 | locus YHR027C, strain rpn1, active compounds read low 0.999 | locus YHR030C, strain SLT2, active compounds read low 0.996 and 0.974 | locus YHR079C, strain IRE1 (second series), active compounds read low 0.998 | locus YHR079C, strain IRE1, active compounds read low 0.941 | locus YHR094C, strain hxt1, active compounds read low 0.999 | locus YHR129C, strain ARP1, active compounds read low 0.99 | locus YHR142W, strain chs7, active compounds read low 0.974 | locus YHR200W, strain rpn10, active compounds read low 1 | locus YIL066C, strain RNR3, active compounds read low 0.989 | locus YIL073C, strain SPO22, active compounds read low 1.04 | locus YIL125W, strain kgd1, active compounds read low 0.989 | locus YIR030C, strain dcg1, active compounds read low 0.991 | locus YJL092W, strain hpr5, active compounds read low 0.991 | locus YJL095W, strain BCK1 (second series), active compounds read low 0.996 | locus YJL095W, strain BCK1, active compounds read low 0.996 and 0.958 | locus YJL115W, strain asf1, active compounds read low 0.993 | locus YJL129C, strain trk1, active compounds read low 0.976 | locus YJL134W, strain LCB3, active compounds read low 0.988 | locus YJL154C, strain vps35, active compounds read low 0.994 | locus YJL164C, strain tpk1, active compounds read low 0.985 | locus YJL166W, strain qcr8, active compounds read low 0.991 | locus YJL168C, strain set2, active compounds read low 0.993 | locus YJL187C, strain SWE1 (second series), active compounds read low 0.967 | locus YJL187C, strain SWE1, active compounds read low 0.995 | locus YJR043C, strain POL32, active compounds read low 1.02 | locus YJR066W, strain TOR1, active compounds read low 0.981
